Screening results from PubChem.
Hits are enriched below; roughly 4.8% of the tested compounds scored in any of these assays.
hgDAF-12 ag = H. glycines DAF-12 receptor agonists, primary screen, cell-based, luminescence, HEK293, GAL4 fusion, UAS-luciferase; Nuclear hormone receptor DAF-12 (Heterodera glycines), GAL4 fusion; HEK293 GAL4-hgDAF12 UAS-luciferase reporter, agonist luminescence; normalized to butyrate control; activation, % at 6.8 µM; 1.8% of 370,000 active; AID 687014, 2013;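 active = activation above a cutoff set at the mean of all screened compounds plus 3 SD, cut at about 10% in these data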
ssDAF12 agonist = S. stercoralis DAF-12 nuclear receptor activators, primary screen, cell-based, luminescence, HEK293, GRIP1 co-expression, lit1-tk-luc. Nuclear hormone receptor DAF-12 (Strongyloides stercoralis). HEK293 ssDAF-12/GRIP1 lit1-tk-luc reporter; % of 3 µM dafachronic acid response. activation, % at 6.8 µM. 1% of 370,000 active. AID 652126, 2013;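 active = activation above the mean over all tested compounds plus 3 SD, cut at about 0.9% in these data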
hcDAF-12 act = H. contortus DAF-12 nuclear receptor activators, primary screen, cell-based, luminescence, HEK293, lit1-tk-luc reporter; activation, % at 6.8 µM; HEK293 hcDAF-12 lit1-tk-luc reporter; 0% DMSO, 100% Δ7-dafachronic acid; AID 652067, 2013; 1.4% of 370,000 active;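 active = activation above the mean of all tested compounds plus 3 SD, cut at about 5.5% in these data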
NR1D1 modulator = modulators of Rev-erb alpha DNA binding, primary screen, biochemical, FITC-DNA, fluorescence polarization, uHTS. Rev-erbα–FITC-DNA binding, 90 min. activity, % at 10 µM. 0.79% of 370,000 active;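 active = activity above about 14%, limit read from the data; passing the limit was not always enough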
DAX1 inh-1 = DAX1 (NR0B1) inhibitors on StAR promoter, primary screen, cell-based, luminescence, SF-1 (NR5A1), full-length DAX-1 | HEK293T StAR-luciferase reporter, SF-1/DAX-1 repression relief | inhibition, % at 6.8 µM | 1.1% of 370,000 active;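 active = inhibition above the mean over all tested compounds plus 3 SD, cut at about 3.6% in these data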;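 also: higher inhibition means more luminescence from relief of DAX-1 repression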
DAX1 inh-2 = DAX1 (NR0B1) inhibitors, primary screen, cell-based, HEK293, Gal4-DAX1, luciferase luminescence; Nuclear receptor subfamily 0 group B member 1 (Homo sapiens), P51843; HEK293 Gal4-DAX1 luciferase reporter; inhibition, % at 6.75 µM; 0.99% of 340,000 active; AID 504766, 2011;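 active = inhibition above the mean over all tested compounds plus 3 SD, cut at about 4.2% in these data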;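 also: inhibition shows as a rise in luminescence from relieved DAX1 repression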
Target sequence (P51843 207-470 limits assumed): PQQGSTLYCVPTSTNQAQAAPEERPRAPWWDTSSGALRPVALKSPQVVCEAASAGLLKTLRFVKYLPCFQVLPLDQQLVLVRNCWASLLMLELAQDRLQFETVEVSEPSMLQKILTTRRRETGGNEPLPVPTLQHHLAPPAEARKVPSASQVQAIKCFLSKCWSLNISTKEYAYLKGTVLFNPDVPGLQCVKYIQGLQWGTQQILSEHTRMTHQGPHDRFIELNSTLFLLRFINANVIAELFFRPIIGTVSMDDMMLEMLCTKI
Of the large screens only hits and unclear results are named; the others gave an inactive call.

CCC(C)(C)n1nnnc1C(c1cc2cc(C)ccc2[nH]c1=O)N1CCCc2ccccc21 (stereo unspecified)	none
Brc1ccc(N2O[C@H]3C=C[C@@H]2C3)nc1	none (no result: DAX1 inh-2)
Clc1ccc(-n2c(Cc3cccs3)nnc2SC/C=C/c2ccccc2)cc1	none (no result: DAX1 inh-2)
Cc1cc(C(=O)CSc2nnnn2C)c(C)n1Cc1ccco1	hgDAF-12 ag 12
O=C(N/N=C/c1ccccc1C(F)(F)F)c1ccc(O)cc1	DAX1 inh-2 5.0
CC(C)n1nnnc1C1(C)CSCC(=O)N1Cc1cccc(F)c1 (stereo unspecified)	none (no result: DAX1 inh-2)
CCc1ccc(C(=O)/C=C/Nc2ccc(S(=O)(=O)Nc3onc(C)c3C)cc2)cc1	hgDAF-12 ag 11
CCc1cc(=O)n2[nH]c(C)c(-c3ccccc3OC)c2n1	none
CN(C(=O)c1cc(-c2ccc3c(c2)OCO3)on1)c1ccccc1	hgDAF-12 ag 11.1
CCN1CCCCC(NC(=O)c2ccc(Cl)cc2Cl)C1=O (stereo unspecified)	none (no result: DAX1 inh-2)
O=C(CC1NCCc2ccccc21)Nc1ccccc1 (stereo unspecified)	ssDAF12 agonist 0.9
COc1ccccc1OCC(=O)Nc1ccc2c(c1)OCO2	none
CN1CCCCC(NC(=O)c2ccc(F)c(F)c2)C1=O (stereo unspecified)	none (no result: DAX1 inh-2)
CC(C)N1Cc2nnn(Cc3ccccc3)c2-c2ccccc2S1(=O)=O	none (no result: DAX1 inh-2)
O=C(Nc1nncs1)c1cc2c(s1)CCC2	hgDAF-12 ag 12
CCCN(CCC)CCNC(=O)c1cc2c(=O)n(C)c3ccccc3c2n1C	DAX1 inh-2 5.7
COCCNC(=O)CN(Cc1ccc(F)cc1)C(=O)CCC(=O)Nc1nccs1	DAX1 inh-2 4.2
c1cncc(CSc2ccc(-c3cccs3)nn2)c1	hgDAF-12 ag 12
COc1ccc(OC)c(NC(=O)CSc2nncc(=O)n2N)c1	ssDAF12 agonist 0.9
O=C(NCc1ccccc1)[C@@H]1CCCN1C(=O)[C@H]1CCCN1C(=O)c1ccc(F)c(F)c1	none (no result: DAX1 inh-2)
O=C(NNC(=O)C1CC2CCC1C2)c1sc2ccccc2c1Cl (stereo unspecified)	hgDAF-12 ag 12.9
CC(C)(C)OC(=O)COc1ccc(/C=N/NC(=O)CN2CCCCC2)cc1	hgDAF-12 ag 13
CCC(C(=O)O)n1c2ccccc2c2cn[nH]c(=O)c21 (stereo unspecified)	ssDAF12 agonist 1.0
COC(=O)C(Cc1c[nH]c2ccccc12)NC(C)=O (stereo unspecified)	none
O=C(Nc1ccc2c(c1)OCO2)c1cncc(Br)c1	hgDAF-12 ag 11
COc1cccc(/C=N/NC(=O)C[n+]2ccccc2)c1OC	ssDAF12 agonist 2.3
O=C(N/N=C/c1ccco1)c1cccc(N2CCCC2=O)c1	hgDAF-12 ag 11
Cc1ccc(C(=O)c2cc(O)c(O)c([N+](=O)[O-])c2)cc1	none (no result: hgDAF-12 ag, ssDAF12 agonist, hcDAF-12 act, DAX1 inh-1, DAX1 inh-2)
CCN(CC)S(=O)(=O)c1ccc(Cl)c(NC(=O)COc2ccccc2[N+](=O)[O-])c1	none
CCOc1ccc(/C(CCC(=O)O)=N/NC(=S)NC(C)C)cc1	none
O=C(OC12CCCN(C1)/C(=C/c1ccc(Cl)cc1)C2)c1ccno1 (stereo unspecified)	none (no result: DAX1 inh-2)
COc1ccc(NC(=O)CSc2nc(N)c(NC(=O)c3ccccc3F)c(=O)[nH]2)cc1	none
C[C@H](CO)N1C[C@H](C)[C@@H](CN(C)C(=O)Nc2ccc3c(c2)OCO3)OCc2cn(nn2)CCCC1=O	none (no result: DAX1 inh-2)
CCOc1ccc(C(=O)Nc2ccccc2OC(F)F)cc1	none
CC(=O)N1CCN(c2ccc(N3CCN(C(C)=O)[C@@H](C)C3)c(C)c2)[C@@H](C)C1	none (no result: DAX1 inh-2)
COc1ccc(CC(=O)NCC2CCCN(Cc3ccc(F)cc3F)C2)cc1 (stereo unspecified)	hgDAF-12 ag 12
